Rows were chosen to be rich in hits. Some 2% of all compounds tested hit in one or more screens of this group.
PolyA inh – inhibitors of polyadenylation in S. cerevisiae; S. cerevisiae SKY197-pL101 polyadenylation reporter, beta-gal luminescence; efflux-impaired pdr1/pdr3 knockout yeast; score 100 = 6 SD above DMSO; 0.02% of 300,000 active; activity score, % at 12 µM;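 active = lowest replicate activity score at least 50, where 100 means six control SD above control mean; inconclusive = lowest score under 50 but half or more replicates reach 50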;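 note: yeast exposed to compound for 9 h at 30 °C; higher score means more reporter readthrough which indicates perturbed polyadenylation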
Calb FLC – C. albicans growth modulation with fluconazole. growth inhibition, % (test concentration not listed). 0.57% of 300,000 active. C. albicans CaCi-2 (fluconazole-resistant clinical isolate) + fluconazole, Alamar Blue growth, 48 h;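 active = growth inhibition above about 58% in most replicates, limit read from the data, passing the limit was not always enough; inconclusive = exactly half the replicates above a set limit; inactive = most replicates below a set limit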;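 note: all wells also contain fluconazole at 8 µg/ml as a sub-toxic cotreatment; 0% = median of DMSO wells and 100% = median of geldanamycin control wells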
Platelet DG rel – modulates dense granule release in human platelets. human platelet-rich plasma, SFLLRN dense granule ATP release, luminescence. inhibition, %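 (compounds screened at 7.5 µM in platelet-rich plasma)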. 0.22% of 300,000 active. AID 1663;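 active = mean replicate score, as percent of positive control, at or above 50; inconclusive = mean below 50 but at least one replicate at or above 50; inactive = mean and every replicate below 50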
CR mimetic SO – caloric restriction mimetics inhibiting age-related superoxide in yeast. 0.18% of 330,000 active. superoxide response (% of plate mean), % at 10 µM. AID 2690. S. cerevisiae aged cells, superoxide DHE fluorescence; stronger effect = lower value;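 active = superoxide response under a set limit, about three screen SD below normal, cut at about 65% in these data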;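 note: yeast aged for seven days with compound at 30 °C before DHE staining; 100% = average MFI of all compound-treated wells on the plate with controls excluded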
SKKanGAS inh – inhibitors of SKKanGAS S. pyogenes growth in kanamycin (SK-promoter or general growth effect). BacTiter-Glo, 6 h. inhibition, % at 7.5 µM. 1.3% of 300,000 active;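 active = mean replicate score, as percent of positive control median, at least 50; inconclusive = mean below 50 but one replicate at or above 50; inactive = mean and every replicate below 50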;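 note: strain carries kanamycin resistance gene driven by streptokinase promoter and grows in 40 µg/ml kanamycin; loss of luminescence reflects streptokinase promoter inhibition or plain growth inhibition; 0% = median of DMSO wells and 100% = positive control at its reference dose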
* hit, by the source's call; i = inactive; ? = inconclusive; . = not tested or not shown.

SMILES | PolyA inh | Calb FLC | Platelet DG rel | CR mimetic SO | SKKanGAS inh
CC(C)[C@H](NC(=O)[C@H](Cc1ccccc1)n1c(=O)[nH]c2ccccc2c1=O)C(=O)N1CCC[C@H]1C(=O)O | -5 | -8 | -1 | 83 | -1
O=C(Nc1nc2ccccc2s1)c1ccccc1 | -18 | -7 | 3 | 105 | 5
Cc1ccc([N+](=O)[O-])cc1NC(=O)CSc1nnc(C)n1CC1CCCO1 (stereo unspecified) | -9 | -9 | 2 | 100 | 2
Cc1cccc(Nc2nc(-c3ccc(F)c(C)c3)cs2)n1 | -9 | -7 | 0 | 69 | 72*
COc1ccc(-c2nc3ccccn3c2NC2CCCCC2)cc1SC1CCCCC1 | 0 | 16 | 2 | 102 | 83*
COc1ccc2oc(C(=O)OCC(=O)NC3(C#N)CCCC3)c(C)c2c1 | -6 | -4 | 7 | 110 | 53*
COc1ccccc1CCNC(=O)CCn1nc(C)c2c(C)n(-c3ccccc3)nc2c1=O | 3 | -27 | -5 | i | -1
CC(C)C(NC(=O)c1ccccc1)c1nnc(SCC(=O)NC2CCCC2)n1C (stereo unspecified) | -13 | 4 | 7 | 83 | 0
CCSc1ncnc2sc3c(c12)CCC3 | -14 | -11 | 2 | 103 | 2
O=C(NCc1cccnc1)Nc1cccc(Cl)c1Cl | 5 | 2 | -2 | 104 | 5
CCCCOc1ccc(-c2c(C#N)c(N)nc(SCC(N)=O)c2C#N)cc1 | -3 | 6 | -21 | 108 | 90*
CC1CC1C(=O)OCC(=O)Nc1ccc(Cl)cn1 (stereo unspecified) | . | . | . | 97 | .
CC(=O)Nc1nc2ccccc2n1CCOc1ccccc1 | -7 | -5 | -2 | 92 | 63*
Cc1cc(C(=O)c2cnc(/N=C/N(C)C)s2)c(F)cc1Cl | 7 | 19 | 6 | 98 | 3
Brc1ccc(C2C3=C(Nc4ncnn42)c2ccccc2OC3c2ccncc2)cc1 (stereo unspecified) | 7 | -19 | -9 | 96 | 88*
CCCOc1cc(C)c(S(=O)(=O)N2CCOCC2)cc1C | 0 | -8 | -3 | 92 | -2
O=C(C[n+]1ccccc1)N/N=C/c1cc(Br)cc(Br)c1O | -67 | 14 | -3 | 116 | 102*
CCCCCCCCCCOC(=O)Cn1c(COc2ccccc2C)[n+](C)c2ccccc21 | 4 | ? | -3 | 90 | 83*
CC(C)Cc1ccc(CN2CCCC(NC(=O)CCN3CCCO3)C2)cc1 (stereo unspecified) | 11 | 88* | -4 | 91 | 44
CCCCCCCCNc1ccccc1S(=O)(=O)NCc1ccccc1 | . | . | . | 102 | .
CCCCCCCCCCOC(=O)Cn1c(COc2ccc(OC)cc2)[n+](C)c2ccccc21 | -14 | -11 | 5 | 97 | 13
O=c1cc(N2CCCCC2)c(-c2ccccc2)nn1Cc1cccc(Cl)c1 | -12 | -1 | 3 | 121 | 52*
C/C(=N\Nc1nc2ccccc2s1)c1ccc(Br)s1 | -5 | -73 | -3 | 100 | 92*
Cc1cc(C)nc(SCc2ccc(C(=O)N/N=C/c3cccc(O)c3O)cc2)n1 | -10 | -1 | 1 | 88 | 8
CCC(=O)NC(c1cccs1)c1cc(Cl)c2ccccc2c1O (stereo unspecified) | . | . | . | 95 | .
SMILES | PolyA inh | Calb FLC | Platelet DG rel | CR mimetic SO | SKKanGAS inh
CCCN(CC1CC1)c1nc(C)nc(Nc2c(Cl)cc(Cl)cc2Cl)c1Cl | -17 | -5 | -1 | 102 | 89*
CCC(=O)NC(c1ccccc1Cl)c1c(O)ccc2ccccc12 (stereo unspecified) | 10 | 13 | 5 | 87 | 16
COc1ccc(CN(C)S(=O)(=O)c2nnc(NC(=O)c3cccc(F)c3)s2)cc1OC | 13 | 11 | 8 | 98 | 60*
CN(Cc1ccc(F)cc1)C(=O)C(Cc1ccccc1)NC(=O)c1ccccc1 (stereo unspecified) | -12 | -1 | -1 | 92 | 3
COc1ccc(C(=O)NNC(=S)NC(=O)c2cccs2)cc1 | -11 | ? | -2 | 141 | 89*
Cc1ccc(CNC(=S)Nc2ccc(NS(=O)(=O)c3ccc(C)cc3)cc2)cc1 | -9 | -2 | -4 | 99 | 56*
COc1ccc(CCc2nnc(CCC(=O)NCCc3ncccc3C)o2)cc1 | 8 | 14 | -1 | 113 | 1
Cc1ccc(-n2c(N)c(C#N)c(-c3ccccc3)c(C#N)c2=O)cc1 | 3 | -15 | 87* | 84 | -1
O=C(CNC(=O)c1ccccc1)N/N=C/c1cc(Br)ccc1O | -12 | 3 | -46 | 95 | -4
COc1cc2nc(Nc3ccc(C)c(Cl)c3)nc(N)c2cc1OC | -1 | -6 | 2 | 100 | -13
O=C(Nc1nc2c(F)cccc2s1)c1ccco1 | -5 | 3 | 5 | 97 | -1
CCOc1ccc2oc(C(=O)NNC(=O)c3ccccc3O)c(C)c2c1 | -4 | 63 | 3 | 103 | 69*
C[C@@H](NC(=O)c1nc[nH]c1C(=O)N[C@@H](Cc1ccccc1)C(=O)OC(C)(C)C)c1ccccc1 | 15 | -1 | -4 | 94 | 84*
Cc1ccc(NC(=O)C2CCN(C(=O)c3ccc(F)cc3)CC2)nc1 | 0 | . | -2 | 98 | -10
Cc1ccsc1/C=N/NS(=O)(=O)c1ccc([N+](=O)[O-])cc1 | 12 | 101* | -4 | 109 | 1
CCC(=O)N1c2ccc(S(=O)(=O)CCC(=O)N3CCn4c3nc3ccccc34)cc2CC1C (stereo unspecified) | -7 | 81* | . | 102 | -3
COc1coc(C(O)CN)cc1=O (stereo unspecified) | 10 | -3 | 3 | 102 | 0
O=C(Nc1ccccc1Cl)c1ccc(Cl)cc1Cl | -14 | -4 | 1 | 97 | 9
Cc1ccccc1OCCCCc1c(C)n[nH]c1C | 0 | 6 | 1 | 80 | 95*
Cc1ccc(-c2c[n+](CC(=O)N3c4ccccc4Sc4ccccc43)c3n2CCC3)cc1 | -26 | 109* | -17 | 104 | 6
Oc1[nH]c2ccc(Br)cc2c1N=NC(=S)N1CCOCC1 | -6 | 96* | 3 | 103 | 89*
CC(C)(C)C(=O)/C(=C/c1ccc(Cl)cc1)n1cncn1 | -30 | -1 | 3 | 97 | -1
Cc1nn(-c2ccccc2)c(C)c1/C=N/NC(=O)c1cc(-c2ccccc2)n[nH]1 | 13 | -16 | -1 | 101 | 30
COc1ccc(-n2c(-c3cccc(C)c3[N+](=O)[O-])n[nH]c2=S)cc1 | 7 | 74* | 12 | 97 | 3
CCN(CC)C(=O)c1cccc(NC(=O)C2CCN(C(=O)c3cccs3)CC2)c1 | . | . | . | 107 | .
CCCc1ccc(Oc2cn[nH]c2-c2ccc(O)c(C)c2O)cc1 | -21 | -10 | 9 | 108 | 88*
CCC(C(=O)N1CCC(N2CCCCC2)CC1)n1nc(C)c2sc3ccccc3c2c1=O (stereo unspecified) | 10 | 3 | 1 | 104 | 53*
Oc1c(N=NC(=S)Nc2ccccc2F)c2ccccc2n1Cc1ccc(Cl)cc1 | 11 | 7 | -2 | 111 | 58*
CCOc1cc(/C=N/N=C(N)N)ccc1OCc1ccc(Cl)cc1 | -2 | 105* | -1 | 95 | 4

From PubChem BioAssay
